A selection: hits, their analogues and other compounds. The true share with any hit is near 5.4%.
aDG glyco up: increases alpha dystroglycan glycosylation; activation, % at 10 µM; AID 624168; Pro5-aDG cells, alpha-DG glycosylation AlphaScreen (IIH6); 0% Pro5, 100% B10-LARGE cell signal; actives 0.22% (n = 360,000);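 active = activation of at least 8% versus controls, or a plate z-score of at least 8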;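 note: Pro5 are CHO cells carrying HIG-tagged alpha-DG that lacks glycosylation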
APOBEC3A inh: human APOBEC3A DNA deaminase inhibition. P31941. recombinant A3A, FAM/TAMRA ssDNA deamination fluorescence. inhibition, % at 20 µM. actives 0.41% (n = 330,000);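 active = at least 40% inhibition at 20 µM here, with at most 30% in a related deaminase screen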
Target sequence (P31941 whole entry, looked up): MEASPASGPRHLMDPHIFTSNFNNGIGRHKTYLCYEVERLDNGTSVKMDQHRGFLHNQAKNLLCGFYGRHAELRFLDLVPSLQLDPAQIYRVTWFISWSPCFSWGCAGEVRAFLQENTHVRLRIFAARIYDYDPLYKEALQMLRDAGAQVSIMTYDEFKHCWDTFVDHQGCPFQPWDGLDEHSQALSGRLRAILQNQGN
APOBEC3G inh: inhibitors of human APOBEC3G DNA deaminase. Q9HC16. recombinant A3G, ssDNA deamination FAM/TAMRA fluorescence. inhibition, % at 20 µM. actives 0.28% (n = 330,000). AID 493012;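 active = inhibition of at least 40% at 20 µM, with no more than 30% in the related APOBEC3A deaminase screen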
Target sequence (Q9HC16 whole entry, looked up): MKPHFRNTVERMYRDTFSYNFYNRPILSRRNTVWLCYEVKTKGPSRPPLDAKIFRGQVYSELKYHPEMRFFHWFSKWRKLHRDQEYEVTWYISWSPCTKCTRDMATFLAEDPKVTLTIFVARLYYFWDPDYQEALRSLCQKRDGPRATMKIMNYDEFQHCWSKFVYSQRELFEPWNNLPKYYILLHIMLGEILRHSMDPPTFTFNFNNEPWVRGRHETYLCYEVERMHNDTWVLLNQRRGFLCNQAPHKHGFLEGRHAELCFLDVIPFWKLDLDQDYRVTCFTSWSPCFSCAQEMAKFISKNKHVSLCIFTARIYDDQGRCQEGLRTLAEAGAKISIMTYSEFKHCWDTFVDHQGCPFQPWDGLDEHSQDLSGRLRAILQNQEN
ALR H2O2 inh: inhibitors of human sulfhydryl oxidase ALR | inhibition, % (no concentration beside the values) | purified ALR, DTT oxidation, H2O2 HRP-luminol luminescence | actives 3.8% (n = 290,000);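 active = mean replicate inhibition above about 79%, with every replicate also reaching it, limit read from the data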
PHOSPHO1 inh: inhibitors of human PHOSPHO1 phosphatase | recombinant PHOSPHO1, absorbance phosphatase assay | inhibition, % at 13.3 µM | actives 1.1% (n = 290,000) | AID 1565; in the data active = inhibition above about 60%
rCAG binder: molecules binding r(CAG) RNA repeats. AID 651821. inhibition, % at 3 µM. r(CAG) RNA repeat, TO-PRO-1 dye displacement fluorescence. actives 1.3% (n = 370,000);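 active = inhibition above the plate cutoff, the mean of all test compounds on that plate plus 3 SD, cut at about 35% in these data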;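 note: higher means more dye released from RNA so lower well fluorescence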
Numbers stand for hits.

`CN(C)CCCN1c2ccccc2Sc2ccc(C(F)(F)F)cc21` gave aDG glyco up inactive, APOBEC3A inh inactive, APOBEC3G inh inactive, ALR H2O2 inh 98, PHOSPHO1 inh inactive and rCAG binder inactive.
Screening CCOC(=O)Cc1nc(N2CCN(CCN)CC2)c2c(C)c(C(=O)OCC)sc2n1 returned rCAG binder inactive.
`COc1cc(/C=N/NC(=O)C(=O)NCC2CCCO2)ccc1O` (centres undefined) gave aDG glyco up inactive, APOBEC3A inh inactive, APOBEC3G inh inactive, ALR H2O2 inh 98.9, PHOSPHO1 inh inactive and rCAG binder inactive.
For COc1cc2c(cc1OC)[C@](C)(c1ccccc1)C[C@@H]2NCC=C(C)C the results were rCAG binder inactive.
Screening O=C(Cc1cccs1)NNC(=S)NCc1ccc(Cl)cc1 returned aDG glyco up inactive, APOBEC3A inh inactive, APOBEC3G inh inactive, ALR H2O2 inh inactive, PHOSPHO1 inh 100.4 and rCAG binder inactive.
`Cc1cc(=O)[nH]c(SCC(=O)c2ccc(C(C)C)cc2)n1` gave aDG glyco up inactive, APOBEC3A inh inactive, APOBEC3G inh inactive, ALR H2O2 inh 98, PHOSPHO1 inh inactive and rCAG binder inactive.
Screening Cc1ccc(S(=O)(=O)NCc2ccc(C(=O)N3CCN(c4ccccc4)CC3)cc2)cc1 returned aDG glyco up inactive, APOBEC3A inh inactive, APOBEC3G inh inactive, ALR H2O2 inh inactive, PHOSPHO1 inh 73 and rCAG binder inactive.
Screening Cc1cc(C2C(C#N)=C(N)SC(N)=C2C#N)c(C)s1 returned aDG glyco up inactive, APOBEC3A inh inactive, APOBEC3G inh inactive, ALR H2O2 inh 99 and PHOSPHO1 inh inactive.
Screening CCOC(=O)C1=C(C(=O)OCC)C2N(Cc3ccc(C#N)cc3)c3ccccc3[C@@]23C[C@@H](C(=O)OC)N(S(=O)(=O)c2ccc(OC)cc2)C3=N1 (some centres undefined) returned rCAG binder inactive.
Screening CC(=O)Nc1ccc(SC[C@H](c2ccccc2)N2CCN(CCc3ccccc3)CCC2=O)cc1 returned APOBEC3A inh inactive, APOBEC3G inh inactive, ALR H2O2 inh 98.0, PHOSPHO1 inh inactive and rCAG binder inactive.
Screening COC(=O)C[C@H]1CC[C@H]2[C@H](COc3ccc(NC(=O)Nc4ccccc4F)cc3C(=O)N2C)O1 returned rCAG binder inactive.
For CNS(=O)(=O)c1ccc(NC(=O)c2cncc(Br)c2)cc1 the results were aDG glyco up inactive, APOBEC3A inh inactive, APOBEC3G inh inactive, ALR H2O2 inh inactive, PHOSPHO1 inh inactive and rCAG binder inactive.
For COC(=O)c1cc2c(c3c4cc(OC)ccc4n(S(=O)(=O)c4ccc(C)cc4)c13)C(=O)N(C)C2 the results were rCAG binder inactive.
Cc1ccc(NC(=O)CS(=O)CC(=O)Nc2ccccc2-c2ccc(C)o2)cc1 (centres undefined) was read as aDG glyco up inactive, APOBEC3A inh inactive, APOBEC3G inh inactive, ALR H2O2 inh 99, PHOSPHO1 inh inactive and rCAG binder inactive.
For COc1ccc(C2C(C(=O)Nc3c(C)cccc3C)CCC(=O)N2c2ccc(OC)cc2)cc1 (centres undefined) the results were rCAG binder inactive.
For COc1ccc2cc(C(=O)C3CCCN(C(=O)c4cccnc4)C3)ccc2c1 (centres undefined) the results were aDG glyco up inactive, APOBEC3A inh inactive, APOBEC3G inh inactive, ALR H2O2 inh inactive, PHOSPHO1 inh inactive and rCAG binder inactive.
Screening O=C(NC1CCCCC1)c1ccc(-c2cccc([N+](=O)[O-])c2)o1 returned aDG glyco up inactive, APOBEC3A inh inactive, APOBEC3G inh inactive, ALR H2O2 inh 94, PHOSPHO1 inh inactive and rCAG binder inactive.
For O=C(CSc1nnc2c3ccccc3c3ccccc3c2n1)Nc1ccccc1F the results were aDG glyco up inactive, APOBEC3A inh inactive, APOBEC3G inh inactive, ALR H2O2 inh inactive, PHOSPHO1 inh 94 and rCAG binder inactive.
O=C(CS(=O)(=O)c1ccccc1)N1CCN(c2ccccc2)CC1 was read as aDG glyco up inactive, APOBEC3A inh inactive, APOBEC3G inh inactive and rCAG binder inactive.
O=C1/C(=C/c2ccncc2)SC(=S)N1C1CCCCC1 was read as aDG glyco up inactive, APOBEC3A inh inactive, APOBEC3G inh inactive, ALR H2O2 inh inactive, PHOSPHO1 inh inactive and rCAG binder inactive.
`COc1cccc(CN(C)C(=O)CSCC(=O)Nc2cccc(C)c2)c1OC` gave aDG glyco up inactive, APOBEC3A inh inactive, APOBEC3G inh inactive, ALR H2O2 inh 92 and rCAG binder inactive.
Screening N[C@@H](Cc1ccc(O)c(I)c1)C(=O)O returned APOBEC3A inh inactive, APOBEC3G inh inactive, ALR H2O2 inh inactive and PHOSPHO1 inh inactive.
Screening Cc1ccc(/C=N/n2c(-c3ccccn3)n[nH]c2=S)o1 returned aDG glyco up inactive, APOBEC3A inh inactive, APOBEC3G inh inactive, PHOSPHO1 inh inactive and rCAG binder inactive.
O=C(CCCn1c(=S)[nH]c2ccccc2c1=O)NC1CCCCC1 was read as aDG glyco up inactive, APOBEC3A inh inactive, APOBEC3G inh inactive, ALR H2O2 inh 79, PHOSPHO1 inh inactive and rCAG binder inactive.
For Cc1cc(=O)[nH]c2c(C)cc(S(=O)(=O)Nc3ccc(O)cc3)cc12 the results were aDG glyco up inactive, APOBEC3A inh inactive, APOBEC3G inh inactive, ALR H2O2 inh 99.1, PHOSPHO1 inh inactive and rCAG binder inactive.
O=C(NC1CCCC1)c1sc(=S)n2c1[nH]c(=O)c1ccccc12 was read as aDG glyco up inactive, APOBEC3A inh inactive, APOBEC3G inh inactive, ALR H2O2 inh inactive, PHOSPHO1 inh inactive and rCAG binder inactive.
For Cc1cccc(C(=O)N/N=C/c2coc3ccccc3c2=O)c1 the results were aDG glyco up inactive, APOBEC3A inh inactive, APOBEC3G inh inactive, ALR H2O2 inh 89, PHOSPHO1 inh inactive and rCAG binder inactive.
For Cc1ccc(-n2c(SCC(=O)Nc3ccc(Oc4ccccc4)cc3)nnc2-c2cccc(C)c2)cc1 the results were rCAG binder inactive.
Screening CCOC(=O)Cc1csc(NC(=O)CSc2nc(=O)[nH]c3c2CCC3)n1 returned aDG glyco up inactive, APOBEC3A inh inactive, APOBEC3G inh inactive, ALR H2O2 inh inactive and rCAG binder inactive.
`NNC(=O)C1COc2cc3ccccc3cc2O1` (centres undefined) gave aDG glyco up inactive, APOBEC3A inh 61, APOBEC3G inh inactive, ALR H2O2 inh inactive, PHOSPHO1 inh inactive and rCAG binder inactive.
For COc1ccc2c(c1[N+](=O)[O-])CCC/C2=N/OC(=O)c1cccc2ccccc12 the results were aDG glyco up inactive, APOBEC3A inh inactive, APOBEC3G inh inactive, ALR H2O2 inh inactive, PHOSPHO1 inh 77.9 and rCAG binder inactive.
Screening COc1ccc(CNC(=O)CN(c2cc(C)cc(C)c2)S(=O)(=O)c2c(C)noc2C)cc1 returned aDG glyco up inactive, APOBEC3A inh inactive, APOBEC3G inh inactive, ALR H2O2 inh inconclusive, PHOSPHO1 inh inactive and rCAG binder inactive.
Screening COc1ccc(/C=C2/C(=O)N(c3ccccc3)N=C2C)cc1OC returned aDG glyco up inactive, APOBEC3A inh inactive, APOBEC3G inh inactive, ALR H2O2 inh inactive, PHOSPHO1 inh inactive and rCAG binder inactive.
Screening Cc1ccc2nc(-c3ccc(NC(=O)CSc4nnc(-c5cc(-c6ccc(F)cc6)n[nH]5)n4N)cc3)sc2c1 returned rCAG binder inactive.

Bioassay records as filed in PubChem.
